# Several values for one entry are separate records, joined by “and”; a condition that tells them apart may be missing. Equal entries are not always repeated. Activity calls are given as the source filed them. Unless noted, no rule for the calls is given here.
# Experiments:
# [1] = system: Wnt5a (protein binding on small-molecule microarray); assay: Wnt5a binders on small-molecule microarray, primary screen, biophysical, 635/667 nm fluorescence (AID 1142); settings: 635 nm fluorescence, higher = more signal;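 also: fluorescence read at 667 nm with signal to noise per printed feature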
# [2] = cell viability in Huh7 cells, primary screen, cytotoxicity control for HCV replication inhibitor project, CellTiter-Glo luminescence, basal, 48 h (AID 1143); settings: Huh7 HCV replicon, higher = more signal, called active from +8 up or from −8 down;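 also: Huh7 hepatoma cells carrying a hepatitis C replication reporter with no stimulus; test concentration not given here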
# [3] = P. aeruginosa biofilm formation inhibitors, primary screen, PAO1 strain, BacTiter-Glo luminescence, LB-PBS (AID 1144); settings: 12 h, higher = more signal
# [4] = CREB reporter modulators without forskolin, primary screen, cell-based, PC12, CRE-LacZ reporter, unstimulated (AID 1145); settings: no forskolin, luminescence, 4.5 h, higher = more signal, called active from +8 up or from −8 down
# [5] = CREB reporter modulators under forskolin, primary screen, cell-based, PC12, CRE-LacZ reporter, forskolin-stimulated (AID 1146); settings: luminescence, 4.5 h, higher = more signal, called active from +8 up or from −8 down;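 also: PC12 cells with 6xCRE LacZ reporter stimulated by forskolin 10 µM; beta-galactosidase reporter signal reflecting CREB driven transcription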
# [6] = target: Streptavidin (Streptomyces avidinii) (UniProt P22629); assay: streptavidin binders on small-molecule microarray, primary screen, artefact control for SMM compound annotation, biophysical, 635/667 nm fluorescence (AID 1147); settings: streptavidin binding, higher = more signal;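 also: signal reflects streptavidin binding to arrayed compounds as a control protein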
# Chain of Streptavidin (Streptomyces avidinii) (P22629 whole entry, looked up): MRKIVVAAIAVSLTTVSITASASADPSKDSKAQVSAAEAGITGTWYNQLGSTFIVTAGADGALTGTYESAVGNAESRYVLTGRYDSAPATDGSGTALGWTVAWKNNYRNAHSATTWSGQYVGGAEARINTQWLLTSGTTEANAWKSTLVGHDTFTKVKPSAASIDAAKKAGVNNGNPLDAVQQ
# [7] = small-molecule binders of probe aInhba, primary screen, biochemical, small-molecule microarray, 635/667 nm fluorescence (AID 1148); settings: higher = more signal;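 also: score merges 667nm spot fluorescence with signal-to-noise for antibody binding to printed compounds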
# Torsin-1A (Homo sapiens) [8] = target: Torsin-1A (Homo sapiens) (UniProt O14656); assay: torsin A binders from cell lysate, primary screen, small-molecule microarray, wild-type, 635/667 nm (AID 1149); settings: COS7 hTOR1A-WT lysate, 635 nm fluorescence, higher = more signal
# Chain of Torsin-1A (Homo sapiens) (O14656 whole entry, looked up): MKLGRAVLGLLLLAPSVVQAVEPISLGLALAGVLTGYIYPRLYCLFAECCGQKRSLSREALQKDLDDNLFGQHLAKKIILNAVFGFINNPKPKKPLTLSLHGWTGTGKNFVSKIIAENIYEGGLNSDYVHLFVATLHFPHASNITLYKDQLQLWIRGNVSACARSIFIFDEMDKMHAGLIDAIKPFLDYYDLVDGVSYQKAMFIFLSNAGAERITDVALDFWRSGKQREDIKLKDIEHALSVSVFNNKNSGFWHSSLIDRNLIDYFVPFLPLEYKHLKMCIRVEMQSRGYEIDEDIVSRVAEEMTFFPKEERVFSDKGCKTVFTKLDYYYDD
# Torsin-1A (Homo sapiens) [9] = target: Torsin-1A (Homo sapiens) (UniProt O14656); assay: small-molecule binders of mutant TOR1A in lysate, primary screen, cell lysate, small-molecule microarray, COS7 lysate, 635/667 nm fluorescence (AID 1150); settings: COS7 hTOR1A mutant lysate, 635 nm fluorescence, higher = more signal;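 also: score pools 667 nm emission and signal to noise measuring lysate protein binding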
# [10] = system: Sonic hedgehog protein (Shh); assay: small-molecule binders of Shh protein, primary screen, biochemical, small-molecule microarray, 635/667 nm fluorescence (AID 1151); settings: small-molecule microarray binding, 635 nm fluorescence; higher = more signal;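 also: Shh protein binding to compounds spotted on small-molecule microarray slides; score combines spot fluorescence intensity with signal-to-noise across triplicate slides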
# [11] = E. coli DRC41 culture turbidity changes, primary screen, E. coli filamentation inducer project, strain DRC41, OD650, 48 h (AID 1152);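 also: E. coli MC1000 strain DRC41 lacking acrAB efflux pump and sulA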; settings: E. coli DRC41 (acrAB sulA), higher = more signal, called active from +8 up or from −8 down
# [12] = small-molecule binders of probe aLefty1, primary screen, biochemical, small-molecule microarray, 635/667 nm fluorescence (AID 1153); settings: higher = more signal;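 also: score merges spot fluorescence with signal-to-noise ratio from the scanned slide images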
# [13] = PSAC antagonists in infected red cells, primary screen, cell-based, P. falciparum Indochina, OD700, 1 h (AID 1154); settings: P. falciparum Indochina infected RBC osmotic lysis, higher = more signal, called active from +8 up or from −8 down
# [14] = PSAC antagonists in infected red cells, primary screen, cell-based, P. falciparum Indochina, OD700, 2 h (AID 1155);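 also: lysis reports solute entry through the parasite surface anion channel PSAC; channel blockers reduce lysis of infected cells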; settings: P. falciparum Indochina infected erythrocytes, osmotic lysis OD700; higher = more signal, called active from +8 up or from −8 down
# [15] = osmotic lysis modulators in infected erythrocytes, primary screen, PSAC antagonist project, cell-based, P. falciparum Indochina, OD700, 3 h (AID 1156); settings: higher = more signal, called active from +8 up or from −8 down
# [16] = PSAC antagonists in infected red cells, primary screen, cell-based, P. falciparum Indochina, OD700, 18 h (AID 1157); settings: P. falciparum Indochina infected erythrocytes, osmotic lysis OD700, 18 h; higher = more signal, called active from +8 up or from −8 down
# [17] = modulators of S6 phosphorylation in cells, primary screen, cell-based, A549, cytoblot, luminescence, serum-stimulated (AID 1158); settings: A549 phospho-S6 cytoblot, 5 h, higher = more signal;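 also: serum-stimulated A549 lung adenocarcinoma cells; signal is phosphorylated S6 detected by cytoblot immunostaining with HRP secondary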
# [18] = target: NADPH oxidase 2 (Homo sapiens) (UniProt P04839); assay: NOX2-dependent H2O2 signal modulators, primary screen, NOX inhibitor project, cell-based, HEK293-NOX2, PMA-stimulated, Amplex Red fluorescence (AID 1159); settings: 45 min, higher = more signal, called active from +8 up or from −8 down; also: test concentration not given here
# Chain of NADPH oxidase 2 (Homo sapiens) (P04839 whole entry, looked up): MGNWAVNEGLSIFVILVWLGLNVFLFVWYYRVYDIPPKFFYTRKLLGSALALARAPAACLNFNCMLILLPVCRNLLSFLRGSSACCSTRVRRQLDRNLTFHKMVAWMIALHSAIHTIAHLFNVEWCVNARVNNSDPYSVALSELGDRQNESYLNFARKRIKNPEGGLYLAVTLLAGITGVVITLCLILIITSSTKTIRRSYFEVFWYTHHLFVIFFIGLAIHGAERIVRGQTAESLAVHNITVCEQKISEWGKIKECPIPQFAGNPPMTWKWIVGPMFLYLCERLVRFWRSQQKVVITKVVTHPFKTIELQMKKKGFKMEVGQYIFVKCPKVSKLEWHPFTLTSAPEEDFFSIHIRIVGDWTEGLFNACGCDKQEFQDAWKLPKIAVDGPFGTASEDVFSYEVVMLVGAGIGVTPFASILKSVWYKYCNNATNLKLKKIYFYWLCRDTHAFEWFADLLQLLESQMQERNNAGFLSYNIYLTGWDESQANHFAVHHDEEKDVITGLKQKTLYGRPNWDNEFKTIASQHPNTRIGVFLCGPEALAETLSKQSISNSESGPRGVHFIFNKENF
# [19] = target: NADPH oxidase 4 (Homo sapiens) (UniProt Q9NPH5); assay: NOX4-dependent H2O2 signal modulators, primary screen, NOX inhibitor project, cell-based, HEK293-NOX4, tetracycline-induced, Amplex Red fluorescence (AID 1160); settings: 45 min, higher = more signal, called active from +8 up or from −8 down
# Chain of NADPH oxidase 4 (Homo sapiens) (Q9NPH5 whole entry, looked up): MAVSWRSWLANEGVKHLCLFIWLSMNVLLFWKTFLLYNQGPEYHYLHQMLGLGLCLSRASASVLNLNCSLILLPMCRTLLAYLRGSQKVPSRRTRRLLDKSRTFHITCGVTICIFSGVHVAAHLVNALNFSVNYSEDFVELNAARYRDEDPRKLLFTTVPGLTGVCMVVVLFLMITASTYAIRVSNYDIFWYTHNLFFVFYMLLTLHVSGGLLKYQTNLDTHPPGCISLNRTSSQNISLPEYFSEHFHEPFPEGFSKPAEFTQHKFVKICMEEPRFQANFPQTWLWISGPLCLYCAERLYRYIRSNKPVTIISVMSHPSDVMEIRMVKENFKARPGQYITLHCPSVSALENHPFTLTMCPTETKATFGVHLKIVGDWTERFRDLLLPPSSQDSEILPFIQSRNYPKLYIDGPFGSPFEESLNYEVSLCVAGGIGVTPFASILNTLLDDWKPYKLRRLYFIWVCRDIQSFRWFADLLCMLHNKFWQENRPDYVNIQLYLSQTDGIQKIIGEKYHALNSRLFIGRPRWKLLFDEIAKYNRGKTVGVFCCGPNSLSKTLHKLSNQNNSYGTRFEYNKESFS
# [20] = target: NADPH oxidase 5 (Homo sapiens) (UniProt Q96PH1); assay: NOX5-dependent H2O2 signal modulators, primary screen, NOX inhibitor project, cell-based, HEK293-NOX5, Amplex Red fluorescence (AID 1161); settings: HEK293-NOX5, ionomycin, 45 min, higher = more signal
# Chain of NADPH oxidase 5 (Homo sapiens) (Q96PH1 whole entry, looked up): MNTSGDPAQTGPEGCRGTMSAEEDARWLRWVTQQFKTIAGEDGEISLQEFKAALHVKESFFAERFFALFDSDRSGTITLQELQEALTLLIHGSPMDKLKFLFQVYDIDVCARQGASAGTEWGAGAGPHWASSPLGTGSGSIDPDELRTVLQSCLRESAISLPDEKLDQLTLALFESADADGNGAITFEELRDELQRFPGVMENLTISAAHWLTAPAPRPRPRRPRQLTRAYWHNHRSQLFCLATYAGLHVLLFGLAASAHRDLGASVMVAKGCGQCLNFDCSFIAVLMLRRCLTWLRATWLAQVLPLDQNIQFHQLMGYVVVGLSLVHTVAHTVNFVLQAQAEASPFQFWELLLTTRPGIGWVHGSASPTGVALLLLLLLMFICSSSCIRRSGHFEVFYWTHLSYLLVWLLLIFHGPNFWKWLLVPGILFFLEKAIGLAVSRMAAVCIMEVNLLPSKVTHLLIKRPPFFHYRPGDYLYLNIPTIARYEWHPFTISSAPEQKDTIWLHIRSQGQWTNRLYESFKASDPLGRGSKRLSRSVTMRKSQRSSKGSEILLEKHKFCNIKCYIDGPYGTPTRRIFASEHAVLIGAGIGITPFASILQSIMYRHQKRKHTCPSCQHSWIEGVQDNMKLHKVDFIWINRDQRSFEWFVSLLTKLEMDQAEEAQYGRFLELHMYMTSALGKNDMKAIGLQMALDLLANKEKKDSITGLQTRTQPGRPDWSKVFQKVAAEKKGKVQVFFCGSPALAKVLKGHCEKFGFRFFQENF
SMILES,composite z-score [1],z-score [2],z-score [3],z-score [4],z-score [5],composite z-score [6],composite z-score [7],composite z-score (Torsin-1A (Homo sapiens) [8]),composite z-score (Torsin-1A (Homo sapiens) [9]),composite z-score [10],z-score [11],composite z-score [12],z-score [13],z-score [14],z-score [15],z-score [16],z-score [17],z-score [18],z-score [19],z-score [20]
COC(=O)C1=C2N(Cc3ccccc3)C(C)=C(C(=O)OC)[C@@H](c3ccccc3)N2C(=O)[C@](O)(C(=O)OC)C1,-0.0382 and -0.0845,-0.124 (inactive) and 0.0688 (inactive),0.917 (inactive) and -0.22 (inactive),2.08 (inactive) and 1.8 (inactive),-1.03 (inactive) and -0.435 (inactive),-0.302 and -0.327,-0.0736 and -0.0895,1.04 and 2.21,0.42 and 3.89,0.71 and 0.673,0.33 (inactive) and -0.579 (inactive),-0.0694 and -0.189,1.6 (inactive) and 0.553 (inactive),1.02 (inactive) and 0.676 (inactive),0.878 (inactive) and -0.159 (inactive),0.468 (inactive) and 0.318 (inactive),-0.482 and -0.524,0.258 (inactive) and 0.184 (inactive),0.64 (inactive) and 0.0139 (inactive),0.932 and 0.724
C=CCN(C(=O)C1N(CCCCCCO)C(=O)C2C(C(=O)O)C3C=CC21O3)c1ccc(OC)cc1 (stereo not given),1.04 and -0.561,0.191 (inactive) and 0.252 (inactive),1.51 (inactive),0.0564 (inactive) and 0.724 (inactive),-0.933 (inactive) and -0.173 (inactive),-0.825 and -0.728,-0.0791 and -0.0279,-3.03 and -2.03,-1.75 and -1.28,-1.27 and -1.42,2.17 (inactive) and 0.932 (inactive),0.153 and 0.659,0.12 (inactive) and -0.718 (inactive),-1.31 (inactive) and 0.0039 (inactive),-0.398 (inactive) and -0.196 (inactive),-1.43 (inactive) and -0.157 (inactive),0.441 and -0.173,0.846 (inactive) and 0.381 (inactive),-0.0568 (inactive) and -0.682 (inactive),1.3 and 0.105
CC(=O)OC[C@H]1O[C@H](C#CC(C)(C)C)C=C[C@@H]1OC(C)=O,-0.0516,0.13 (inactive),0.992 (inactive),-0.162 (inactive),1.35 (inactive),1.58,-0.0331,0.835,-0.392,0.953,0.192 (inactive),-0.0969,-0.184 (inactive),0.0987 (inactive),-0.537 (inactive),-0.0954 (inactive),-0.675,1.5 (inactive),0.847 (inactive),0.943
CON(C)C(=O)c1nnc2c3ccccc3n(S(=O)(=O)c3ccc(C)cc3)c2n1,0.26 and 0.335,0.24 (inactive) and 0.0218 (inactive),1.36 (inactive) and 0.0837 (inactive),1.37 (inactive) and 1.28 (inactive),-0.0387 (inactive) and -0.484 (inactive),1.31 and 1.67,0.0543 and -0.0018,0.201 and 1.19,0.492 and 1.11,0.642 and 1.22,-0.162 (inactive) and 0.162 (inactive),-0.262 and -0.368,1.21 (inactive) and 2.08 (inactive),0.0579 (inactive) and 0.454 (inactive),-0.212 (inactive) and 0.184 (inactive),-0.096 (inactive) and 0.149 (inactive),-0.375 and 0.313,0.442 (inactive) and -1.24 (inactive),0.882 (inactive) and 0.0607 (inactive),0.436 and 0.278
C=CCN(Cc1ccccc1)C(=O)C(c1cccs1)N(C(=O)/C=C\C(=O)O)c1ccc(CCO)cc1 (stereo not given),-1.26 and -0.913,0.735 (inactive) and 0.129 (inactive),-0.732 (inactive) and -1.02 (inactive),-0.0778 (inactive) and -0.0656 (inactive),0.0736 (inactive) and -0.183 (inactive),-1.73 and -2.16,-0.135 and -0.346,-2.97 and -2.57,-2.1 and -2.38,-1.14 and -0.843,0.906 (inactive) and 0.383 (inactive),-0.0449 and -0.314,0.149 (inactive) and -0.674 (inactive),-0.36 (inactive) and 0.526 (inactive),0.0823 (inactive) and -0.0781 (inactive),0.283 (inactive) and 0.306 (inactive),1.84 and 0.284,-0.228 (inactive) and -0.269 (inactive),-0.353 (inactive) and -0.512 (inactive),-0.0714 and -0.0433
COC(=O)C1=C(C)N(Cc2ccccc2)[C@]23O[C@](C(=O)OC)(C(=O)N2[C@@H]1c1ccccc1)[C@H]1C(=O)N(c2ccccc2)C(=O)[C@H]13,0.115 and 0.0304,-0.123 (inactive) and -0.532 (inactive),-1.18 (inactive),-0.165 (inactive) and 0.472 (inactive),-1.65 (inactive) and -0.623 (inactive),0.32 and 0.436,0.201 and -0.0552,0.718 and 0.667,0.476 and 0.211,0.833 and 1.14,-0.371 (inactive) and 0.644 (inactive),-0.139 and -0.0046,0.729 (inactive) and 0.997 (inactive),0.626 (inactive) and -1.04 (inactive),1.17 (inactive) and 2.21 (inactive),-0.0207 (inactive) and -1.23 (inactive),-0.103 and 0.506,0.983 (inactive) and 0.108 (inactive),0.632 (inactive) and 1.27 (inactive),1.07 and 0.999

# — PubChem BioAssay
